# Compounds without any hit were thinned out: in the full panel of roughly 83,000, 20% have a hit.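 96-well plates, one dose, 48 hours. Percent growth reported; active if below 10.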 A number with no mark means an inactive call. Active and inactive are the calls of the source.
# Legend:
# Assay in all cases: NCI-60 one-dose screen, 48 h (100 = growth as untreated, 0 = no growth, -100 = all killed)
# Settings in all cases: 10 µM unless noted
# SR leukemia = test system: SR leukemia
# RPMI-8226 leukemia = test system: RPMI-8226 leukemia
# OVCAR-8 ovarian = test system: OVCAR-8 ovarian
# OVCAR-5 ovarian = test system: OVCAR-5 ovarian
# OVCAR-4 ovarian = test system: OVCAR-4 ovarian
# SK-OV-3 ovarian = test system: SK-OV-3 ovarian
# IGROV1 ovarian = test system: IGROV1 ovarian
# OVCAR-3 ovarian = test system: OVCAR-3 ovarian
# HS 578T breast = test system: HS 578T breast
# NCI/ADR-RES ovarian = test system: NCI/ADR-RES ovarian
Compound,growth (SR leukemia),growth (RPMI-8226 leukemia),growth (OVCAR-8 ovarian),growth (OVCAR-5 ovarian),growth (OVCAR-4 ovarian),growth (SK-OV-3 ovarian),growth (IGROV1 ovarian),growth (OVCAR-3 ovarian),growth (HS 578T breast),growth (NCI/ADR-RES ovarian)
O=C(Oc1ccc2c(c1)sc1nc(-c3ccccc3)[nH]c(=O)c12)C(F)(F)F,18.9%,24.1%,40.8%,73.4%,51.4%,50.2%,32.9%,9.6% (active),18.8%,7.5% (active)
CC(C)Cc1nc(Nc2ccccc2)[nH]c(=O)c1C#N,34.2%,25.1%,64.4%,84.9%,36.8%,60%,71.4%,30.8%,36.2%,62.9%
O=C1/C(=C/c2ccc(Cl)cc2)CN(C(=O)C(Cl)Cl)C/C1=C\c1ccc(Cl)cc1,-8.06% (active),-28.6% (active),-3.39% (active),-61.8% (active),1.03% (active),-7.85% (active),-76.3% (active),-97.9% (active),-8.2% (active),-2.96% (active)
O=[N+]([O-])c1ccccc1Sc1ccccc1[N+](=O)[O-],104%,95.4%,102%,93.1%,95.9%,90.9%,105%,92.4%,95.8%,96.2%
C/C(=N\Nc1ccccc1)c1ccc(NC2=CC(=O)c3ccccc3C2=O)cc1,59.2%,64.3%,59.8%,72.5%,43%,65.3%,50.8%,15.4%,65.5%,54%
C[C@@H]1CN(c2cnc(C(=O)Nc3cc(F)cc4cccnc34)cn2)C[C@H](C)N1,28.6%,26%,61.1%,83.9%,12.7%,86.2%,78.9%,39.5%,76.8%,66%
Cc1nc2sc(C(=O)Nc3cccc4ccccc34)c(N)c2cc1C(=O)c1ccccc1,7.17% (active),15.6%,23.7%,32.3%,51.8%,39.7%,24.8%,-26.4% (active),11.9%,12.9%
COc1ccc(OC)c(Nc2nnc(-c3cc(OC)c(OC)c(OC)c3)o2)c1,89.6%,95.2%,104%,105%,99.3%,104%,98.5%,112%,107%,94.4%
CCCc1cc(=O)oc2c(C(=O)CC(C)C)c(O)c(CC=C(C)C)c(O)c12,14.3%,-12.6% (active),22.3%,53.8%,30.5%,23.3%,36.9%,13.6%,28.1%,0.191% (active)
Fc1ccc2[nH]cc(-c3nc(-c4c[nH]c5c(Cl)nccc45)cs3)c2c1,13.3%,48.5%,52%,99.1%,65.3%,47.5%,61.7%,70.9%,39%,53.7%
CNCC[C@H](Oc1cccc2ccccc12)c1cccs1,51.9%,94.7%,82.1%,117%,71.7%,109%,84.7%,86.9%,67.5%,83.4%
COc1cc(/C=C/c2cc(/C=C/c3ccc(O)c(OC)c3)n(C(=O)Nc3ccc(Cl)cc3)n2)ccc1O,1.52% (active),2.91% (active),-19.8% (active),10.9%,13.3%,-0.374% (active),9.93% (active),-11% (active),8.23% (active),17.5%
COC(=O)c1nc(-c2ccccc2)oc1S(=O)(=O)N1CCCC(C)C1 (stereo not given),0.921% (active),51%,81.9%,87.4%,83.2%,110%,64%,48.9%,104%,100%
COc1ccc(/C=C(\C(=O)NCc2cccnc2)S(=O)(=O)c2ccccc2)cc1OC,17.4%,18%,28.3%,45%,42.1%,81.1%,19.7%,19.7%,59.3%,83%
Cc1ncc(C(=O)Nc2ccc(CN3CCN(C)CC3)c(C(F)(F)F)c2)cc1C#Cc1cnc(N)c2ccc(C#N)cc12,4.87% (active),7.42% (active),3.22% (active),-24.7% (active),-7.66% (active),-14.6% (active),-43.9% (active),25%,-8.89% (active),39%
CCn1cc(Cc2cc(C(=O)Nc3cc4cc(OC)c(OC)cc4c(C)n3)ccc2Cl)cn1,10%,29.6%,34.6%,103%,58.2%,57.9%,69.5%,38%,49.5%,22.5%
Nc1[nH]nc2nc(-c3ccccc3)n3c4ccccc4nc3c12,92.2%,101%,98.8%,106%,101%,93%,77.9%,106%,106%,104%
c1ccc(-c2nc3ccccc3[nH]2)c(OCCCCCOc2ccccc2-c2nc3ccccc3[nH]2)c1,2.06% (active),23.8%,64.3%,92.2%,58.9%,169%,70%,59.7%,89%,63.9%
CCCC(=O)NC(c1ccc2c(c1)OCO2)c1cc(Cl)c2cccnc2c1O (stereo not given),10.9%,17.7%,10.6%,54%,19.3%,29.8%,16.2%,17.6%,44.4%,1.56% (active)
CC(C)c1ccc2c(c1)CC[C@H]1[C@](C)(C(=O)OCC#CCN3CCCC3)CCC[C@]21C,52.5%,47.5%,89%,85.8%,64.4%,88.4%,90.5%,77.6%,87.6%,82.2%
CN(C)c1ccc(C(=S)c2ccc(N(C)C)cc2)cc1,33.2%,83.1%,88.5%,94.8%,83%,82.4%,59.3%,80.7%,94.1%,28.7%
N#Cc1c(-c2ccc(Br)cc2)nc2c(N=Nc3ccc(S(N)(=O)=O)cc3)c(N)nn2c1N,41.2%,-13.6% (active),46.6%,72.3%,61.2%,82.8%,40.9%,55.3%,45.1%,97%
COC(=O)c1c(C)nc(C)c2c1C(=O)C=C(NCc1ccccc1)C2=O,54.1%,88.4%,97.8%,81.7%,64.6%,91.4%,66.7%,44.1%,116%,81.7%
O=C1NC(=O)C(c2coc3cc(Br)ccc23)=C1c1c[nH]c2ccccc12,19.9%,44.2%,51.6%,87.3%,77.5%,55.6%,52.2%,20.1%,43.3%,34%
N#CC1=C(N)Oc2c(sc3c(F)cccc23)C1c1ccc([N+](=O)[O-])cc1 (stereo not given),5.1% (active),-9.41% (active),-21.6% (active),-14.6% (active),15.1%,-7.03% (active),-26% (active),-55.1% (active),-26.1% (active),-14.2% (active)
CCOC(=O)c1ccc[nH]1,94.8%,90.5%,95.9%,78.9%,95.5%,108%,90.6%,115%,95%,95.2%
C=CN(C(=O)N1CCN(c2cc3c(cc2F)c(=O)c(C(=O)O)cn3C2CC2)CC1)c1nc(-c2ccccc2)cs1,86.2%,93.4%,91.3%,102%,93.1%,87.8%,105%,108%,97.8%,103%
